Measured values taken from publication PMC7862700, “An all-to-all approach to the identification of sequence-specific readers for epigenetic DNA modifications on cytosine”.

Key:
Assay in all cases: DAPPL (digital affinity profiling via proximity ligation, sequencing); 10 mM Tris-HCl pH 7.5, 50 mM NaCl, 1 mM DTT, 4% glycerol, room temperature, 30 min; GST-TFs on glutathione beads, 16-mer random dsDNA library, 0.1% formaldehyde crosslink after washing; high values mean tight binding
HSF1 = HSF1 (Homo sapiens, UniProt Q00613 1-529); conditions: protein: recombinant; tags: N-terminal GST; chain copies: 3; dsDNA, one strand shown
Sequence of HSF1 (Q00613 whole entry, the tested form may be a part): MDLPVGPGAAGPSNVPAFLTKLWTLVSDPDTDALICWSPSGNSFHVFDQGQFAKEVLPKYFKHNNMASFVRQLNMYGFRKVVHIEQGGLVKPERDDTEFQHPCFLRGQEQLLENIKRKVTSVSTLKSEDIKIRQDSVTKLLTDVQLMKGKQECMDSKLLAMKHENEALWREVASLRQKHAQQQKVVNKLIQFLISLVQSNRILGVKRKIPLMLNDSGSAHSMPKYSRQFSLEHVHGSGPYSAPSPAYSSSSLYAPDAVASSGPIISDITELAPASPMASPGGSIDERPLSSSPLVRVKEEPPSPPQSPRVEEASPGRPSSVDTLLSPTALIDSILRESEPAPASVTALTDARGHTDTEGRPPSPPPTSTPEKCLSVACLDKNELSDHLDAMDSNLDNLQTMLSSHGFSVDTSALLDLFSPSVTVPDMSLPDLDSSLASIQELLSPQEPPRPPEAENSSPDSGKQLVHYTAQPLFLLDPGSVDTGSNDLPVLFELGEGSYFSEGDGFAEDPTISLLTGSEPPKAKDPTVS
How it was run: (§1)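 Human transcription factors were made in yeast as GST fusions, captured on glutathione beads and barcoded with DNA. With a tag-only sample included, the pool was incubated with 200 nmole of a random double-stranded 16-mer DNA library in Tris/NaCl/DTT/glycerol buffer at room temperature for 30 min, then crosslinked with 0.1% formaldehyde after washing, ligated by proximity, amplified and sequenced. For binding signal, each hexamer's read frequency for a factor is divided by its frequency for the tag-only sample.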

SPIB = SPIB (Homo sapiens, UniProt Q01892 1-262); conditions: protein: recombinant; tags: N-terminal GST; dsDNA, one strand shown
Sequence of SPIB (Q01892 whole entry): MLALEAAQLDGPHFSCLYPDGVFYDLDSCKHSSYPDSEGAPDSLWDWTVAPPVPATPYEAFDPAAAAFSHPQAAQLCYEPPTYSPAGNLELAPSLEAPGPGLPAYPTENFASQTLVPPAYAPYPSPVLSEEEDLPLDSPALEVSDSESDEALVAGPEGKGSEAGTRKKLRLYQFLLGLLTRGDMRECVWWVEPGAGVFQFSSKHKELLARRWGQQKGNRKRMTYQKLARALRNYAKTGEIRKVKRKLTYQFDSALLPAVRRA
How it was run: as §1

SPIC = biological target: T1, SPIC (Homo sapiens, UniProt Q8N5J4 1-248); conditions: protein: recombinant; tags: N-terminal GST; dsDNA, one strand shown
T1 sequence: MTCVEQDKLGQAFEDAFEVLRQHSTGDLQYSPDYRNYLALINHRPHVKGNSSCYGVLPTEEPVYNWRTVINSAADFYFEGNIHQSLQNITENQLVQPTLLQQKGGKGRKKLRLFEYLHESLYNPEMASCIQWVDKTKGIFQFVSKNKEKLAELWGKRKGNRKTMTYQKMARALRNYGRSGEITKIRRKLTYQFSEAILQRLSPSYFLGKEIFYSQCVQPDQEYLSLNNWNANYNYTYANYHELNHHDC
How it was run: as §1

ELF4 = ELF4 (Homo sapiens, UniProt Q99607 1-663); conditions: protein: recombinant; tags: N-terminal GST; dsDNA, one strand shown
Sequence of ELF4 (Q99607 whole entry): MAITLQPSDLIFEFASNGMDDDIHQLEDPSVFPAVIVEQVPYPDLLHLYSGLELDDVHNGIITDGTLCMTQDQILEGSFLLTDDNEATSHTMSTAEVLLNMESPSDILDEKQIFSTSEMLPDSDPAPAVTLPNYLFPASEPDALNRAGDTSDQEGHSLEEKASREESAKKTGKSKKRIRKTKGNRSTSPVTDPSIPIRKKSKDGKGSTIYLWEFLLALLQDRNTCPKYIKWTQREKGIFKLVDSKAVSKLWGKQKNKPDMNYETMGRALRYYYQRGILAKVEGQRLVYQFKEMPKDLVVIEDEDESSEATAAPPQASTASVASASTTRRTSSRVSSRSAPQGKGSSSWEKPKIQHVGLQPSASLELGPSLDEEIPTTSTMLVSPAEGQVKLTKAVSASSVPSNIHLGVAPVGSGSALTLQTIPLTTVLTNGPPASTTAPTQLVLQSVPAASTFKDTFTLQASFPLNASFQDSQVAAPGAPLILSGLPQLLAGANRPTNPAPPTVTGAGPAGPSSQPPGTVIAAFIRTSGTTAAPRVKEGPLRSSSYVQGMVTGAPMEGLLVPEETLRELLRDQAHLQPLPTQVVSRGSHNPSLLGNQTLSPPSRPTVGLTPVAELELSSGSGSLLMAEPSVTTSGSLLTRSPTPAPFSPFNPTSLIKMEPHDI
How it was run: as §1

ETV2 = biological target: T2, ETV2 (Homo sapiens, UniProt O00321 1-342); conditions: protein: recombinant; tags: N-terminal GST; dsDNA, one strand shown
T2 sequence: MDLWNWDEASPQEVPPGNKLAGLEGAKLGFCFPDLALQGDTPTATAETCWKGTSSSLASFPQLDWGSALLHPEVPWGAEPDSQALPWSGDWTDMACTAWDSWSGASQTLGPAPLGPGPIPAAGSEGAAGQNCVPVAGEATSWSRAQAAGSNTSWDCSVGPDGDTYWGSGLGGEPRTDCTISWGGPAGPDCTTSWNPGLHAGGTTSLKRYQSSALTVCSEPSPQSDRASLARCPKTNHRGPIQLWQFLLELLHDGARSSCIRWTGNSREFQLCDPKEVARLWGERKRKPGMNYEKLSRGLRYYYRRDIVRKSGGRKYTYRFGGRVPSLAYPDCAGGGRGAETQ
How it was run: as §1

ELF3 = biological target: T3, ELF3 (Homo sapiens, UniProt P78545 1-371); conditions: protein: recombinant; tags: N-terminal GST; dsDNA, one strand shown
T3 sequence: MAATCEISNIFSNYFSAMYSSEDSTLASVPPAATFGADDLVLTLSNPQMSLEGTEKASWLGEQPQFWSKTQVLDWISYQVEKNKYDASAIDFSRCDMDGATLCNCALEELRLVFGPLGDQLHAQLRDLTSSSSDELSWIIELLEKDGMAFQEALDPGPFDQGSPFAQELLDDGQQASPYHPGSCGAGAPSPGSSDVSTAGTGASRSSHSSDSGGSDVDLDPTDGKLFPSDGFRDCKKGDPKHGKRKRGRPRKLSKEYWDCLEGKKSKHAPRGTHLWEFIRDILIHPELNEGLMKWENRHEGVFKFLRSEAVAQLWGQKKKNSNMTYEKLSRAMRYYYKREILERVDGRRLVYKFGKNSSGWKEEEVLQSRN
How it was run: as §1

ETV1 = ETV1 (Homo sapiens, UniProt P50549 1-477); conditions: protein: recombinant; tags: N-terminal GST; dsDNA, one strand shown
Sequence of ETV1 (P50549 whole entry): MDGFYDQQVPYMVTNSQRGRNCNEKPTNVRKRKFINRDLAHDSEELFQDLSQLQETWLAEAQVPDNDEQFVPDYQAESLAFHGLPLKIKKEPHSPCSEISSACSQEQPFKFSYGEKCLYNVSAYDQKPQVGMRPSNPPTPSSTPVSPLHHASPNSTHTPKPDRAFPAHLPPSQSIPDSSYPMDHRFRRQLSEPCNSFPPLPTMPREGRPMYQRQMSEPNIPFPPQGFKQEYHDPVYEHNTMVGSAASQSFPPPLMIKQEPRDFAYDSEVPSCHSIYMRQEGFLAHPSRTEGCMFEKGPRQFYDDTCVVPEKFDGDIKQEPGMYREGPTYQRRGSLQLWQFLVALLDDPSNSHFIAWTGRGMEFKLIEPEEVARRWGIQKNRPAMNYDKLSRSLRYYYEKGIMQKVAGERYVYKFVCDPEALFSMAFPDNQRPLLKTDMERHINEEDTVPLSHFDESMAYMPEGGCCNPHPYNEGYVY
How it was run: as §1

ETV3L = biological target: T4, ETV3L (Homo sapiens, UniProt Q6ZN32 1-361); conditions: protein: recombinant; tags: N-terminal GST; dsDNA, one strand shown
T4 sequence: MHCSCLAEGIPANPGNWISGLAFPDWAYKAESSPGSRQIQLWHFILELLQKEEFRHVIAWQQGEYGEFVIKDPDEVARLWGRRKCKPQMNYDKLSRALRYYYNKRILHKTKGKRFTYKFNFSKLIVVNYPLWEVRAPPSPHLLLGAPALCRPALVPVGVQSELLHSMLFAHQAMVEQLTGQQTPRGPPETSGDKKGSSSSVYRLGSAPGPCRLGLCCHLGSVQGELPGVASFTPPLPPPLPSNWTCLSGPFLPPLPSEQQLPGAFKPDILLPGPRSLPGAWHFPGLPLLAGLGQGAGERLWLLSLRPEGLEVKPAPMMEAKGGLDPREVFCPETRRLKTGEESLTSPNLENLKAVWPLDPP
How it was run: as §1

ETS2 = biological target: T5, ETS2 (Homo sapiens, UniProt P15036 1-469); conditions: protein: recombinant; tags: N-terminal GST; dsDNA, one strand shown
T5 sequence: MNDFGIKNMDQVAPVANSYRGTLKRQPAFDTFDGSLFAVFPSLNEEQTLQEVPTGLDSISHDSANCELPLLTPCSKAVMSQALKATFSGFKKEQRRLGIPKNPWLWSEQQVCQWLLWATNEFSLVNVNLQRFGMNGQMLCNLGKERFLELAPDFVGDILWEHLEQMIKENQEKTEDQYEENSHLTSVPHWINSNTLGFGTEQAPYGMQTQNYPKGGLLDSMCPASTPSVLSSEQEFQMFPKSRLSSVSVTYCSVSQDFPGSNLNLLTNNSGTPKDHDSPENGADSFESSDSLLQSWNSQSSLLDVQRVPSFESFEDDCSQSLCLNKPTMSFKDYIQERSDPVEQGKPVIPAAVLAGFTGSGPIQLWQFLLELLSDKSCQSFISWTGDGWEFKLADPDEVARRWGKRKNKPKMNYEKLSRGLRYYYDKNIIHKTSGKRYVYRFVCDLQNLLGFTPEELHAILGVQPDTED
How it was run: as §1

ETV7 = biological target: T6, ETV7 (Homo sapiens, UniProt Q9Y603 1-341); conditions: protein: recombinant; tags: N-terminal GST; dsDNA, one strand shown
T6 sequence: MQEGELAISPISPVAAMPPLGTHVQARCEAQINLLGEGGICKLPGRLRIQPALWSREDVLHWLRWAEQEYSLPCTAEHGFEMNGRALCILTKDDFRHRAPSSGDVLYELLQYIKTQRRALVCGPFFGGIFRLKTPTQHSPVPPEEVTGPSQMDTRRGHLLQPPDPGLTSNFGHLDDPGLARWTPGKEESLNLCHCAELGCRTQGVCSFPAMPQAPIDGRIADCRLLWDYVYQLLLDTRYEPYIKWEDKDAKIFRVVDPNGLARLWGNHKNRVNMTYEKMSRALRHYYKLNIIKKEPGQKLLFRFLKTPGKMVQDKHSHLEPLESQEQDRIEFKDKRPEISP
How it was run: as §1

ETV3 = biological target: T7, ETV3 (Homo sapiens, UniProt P41162-2 1-143); conditions: protein: recombinant; tags: N-terminal GST; dsDNA, one strand shown
T7 sequence: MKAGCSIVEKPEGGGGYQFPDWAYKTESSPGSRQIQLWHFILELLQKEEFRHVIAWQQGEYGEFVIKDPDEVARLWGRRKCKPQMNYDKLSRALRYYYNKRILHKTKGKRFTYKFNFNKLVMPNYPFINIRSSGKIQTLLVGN
How it was run: as §1

Which binding signal (HSF1) does the source give for AGAGAA here?
Its binding signal is 1.36 fold enrichment (6-mer frequency, TF over GST control).

For CTAGAG, which binding signal (HSF1) is on record?
The binding signal was 1.58 fold enrichment (6-mer frequency, TF over GST control).

How did the binding signal (SPIB) turn out when GATTCG was run?
The binding signal was 1.04 fold enrichment (6-mer frequency, TF over GST control).

What about the binding signal (HSF1) of the same sequence?
Its binding signal is 1.23 fold enrichment (6-mer frequency, TF over GST control).

What about the binding signal (SPIC) of the same sequence?
Its binding signal is 1.16 fold enrichment (6-mer frequency, TF over GST control).

And the binding signal (ELF4)?
The binding signal was 1.05 fold enrichment (6-mer frequency, TF over GST control).

And the binding signal (ETV2)?
Its binding signal is 1.02 fold enrichment (6-mer frequency, TF over GST control).

And the binding signal (ELF3)?
The binding signal was 1.09 fold enrichment (6-mer frequency, TF over GST control).

And the binding signal (ETV1)?
Its binding signal is 1.03 fold enrichment (6-mer frequency, TF over GST control).

What about the binding signal (ETV3L) of the same sequence?
The binding signal was 1.06 fold enrichment (6-mer frequency, TF over GST control).

What about the binding signal (ETS2) of the same sequence?
The binding signal was 1 fold enrichment (6-mer frequency, TF over GST control).

And the binding signal (ETV7)?
Its binding signal is 1.01 fold enrichment (6-mer frequency, TF over GST control).

What about the binding signal (ETV3) of the same sequence?
The binding signal was 1 fold enrichment (6-mer frequency, TF over GST control).
